Screening results from PubChem BioAssay.
In the library only some 8% were active in any assay of this set; here they are far more common.
HCV inhibitor: qHTS Assay for Inhibitors of Hepatitis C Virus (HCV). Potency, µM (doses to about 41.8 µM), inactives show at the top dose activity change, negative = inhibition, hits mostly inhibitors. Huh7.5.1 HCVcc-Cre infection, luciferase reporter, 44 h. 340,000 tested, 3.4% active. AID 651820, 2012; active = well fitted inhibition curve with a large enough effect; inconclusive = small, poorly fitted or top-dose-only effect, or another doubt; inactive = no such curve, though single readings can be large or run the other way; note: potency is the fitted concentration of half-maximal effect; % is set by controls: 0 for no effect and ±100 for the full control effect
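After 44 h co-culture of compound, cells and HCVcc-Cre (~0.5 moi), substrate is added for 15 min at room temperature and luciferase measured over 15 sec. Cells were seeded at 1,000/well and pre-cultured 4 h.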
HCMV antiviral: qHTS Assay for inhibitors of the human cytomegalovirus (HCMV); HFF cells, HCMV-luciferase reporter, 72 h; stronger effect = lower value; activity change, negative = inhibition, % at 57.5 µM; 410,000 tested, 4.5% active; in the data active = activity change below about -60%; inconclusive = no clear call, values can overlap the other calls; inactive = above about -39%; note: % is set by controls: 0 for no effect and ±100 for the full control effect
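Two-dose cell screen: HFF monolayers treated with compounds and infected with luciferase-expressing HCMV at 1 PFU/cell, 72 h at 37C, then lysed for luciferase measurement.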
Lassa entry inh: qHTS for Inhibitors of binding or entry into cells for Lassa Virus; 300,000 tested, 1.2% active; Lassa virus pseudotype entry inhibition, cell reporter; AID 540256, 2011; Potency, µM (doses to about 37.9 µM), for the others: top-dose activity change, negative = inhibition, most hits filed as inhibitors; calls by dose curve; tested in HEK293 cells; note: potency is the fitted concentration of half-maximal effect; % is set by controls: 0 for no effect and ±100 for the full control effect; nearly all actives have a fitted effect of over 50% in size
FMDV inh: High Throughput Screening for Foot and Mouth Disease Virus Antivirals. 410,000 tested, 1.2% active. AID 1159524, 2015. Potency, µM (series often up to 57.9 µM), for inactives: at the highest dose activity change, negative = inhibition, hits mostly inhibitors. FMDV antiviral cell-based qHTS; calls by dose curve; tested in HEK293T cells; note: read-out not given here; potency is the fitted concentration of half-maximal effect; % is set by controls: 0 for no effect and ±100 for the full control effect; nearly all actives have a fitted effect of over 45% in size
SARS PLpro yeast: qHTS of Yeast-based Assay for SARS-CoV PLP. S. cerevisiae expressing SARS-CoV PLpro, growth rescue. Potency, µM (titrated, usually from 32.9 µM), for inactives: at the highest dose activity, positive = growth rescue, most hits filed as activators. 330,000 tested, 0.19% active. AID 485353, 2010; calls by dose curve; note: potency is the fitted concentration of half-maximal effect; 0% is about no effect; nearly all actives have a fitted effect of over 55% in size
Marburg entry inh: qHTS for inhibitors of binding or entry into cells for Marburg Virus; AID 540276, 2011; Marburg virus pseudotyped entry inhibition, cell reporter; Potency, µM (titrated, usually from 37.8 µM), for the others: top-dose activity change, negative = inhibition, most hits filed as inhibitors; 300,000 tested, 1.8% active; calls by dose curve; tested in HEK293 cells; note: potency is the fitted concentration of half-maximal effect; % is set by controls: 0 for no effect and ±100 for the full control effect
* hit, by the source's call; u = inconclusive; x = no result shown; [ ] = another dose, or the depositor's remark.

SMILES	HCV inhibitor	HCMV antiviral	Lassa entry inh	FMDV inh	SARS PLpro yeast	Marburg entry inh
COC(=O)C1=C(C)N(c2cc(C)cc(C)c2)/C(=C/c2ccc(O)cc2)C1=O	u	-96.1*	x	u	-0.3%	x
O=C(c1ccc(F)cc1F)N1CCCC(c2nc(-c3ccc(F)cc3)no2)C1 (centres undefined)	11.2µM*	-22.2	u	-36.2%	-6.9%	-28.9%[46.1 µM]
Cc1ccnc(NC(=O)C2CCC(CNc3c(N4CCCC4)c(=O)c3=O)CC2)c1 (centres undefined)	14.6%	-75.2*	x	9.9%	5.9%	0.5%
COc1ccc(CC(=O)Nc2ccc(C)c(S(=O)(=O)N3CCCCCC3)c2)cc1	u	-0.2	x	-19.7%	1.1%	x
N=c1c(S(=O)(=O)c2ccc(Cl)cc2)cc2c(=O)n3ccccc3nc2n1CCN1CCOCC1	12.6µM*	-24.8	18.6%	-11.4%	-3.5%	-20.5%
Cc1ccc(Cn2c(=O)c3cccnc3n(Cc3ccc(C)cc3)c2=O)cc1	x	6.0	x	2.2%	x	3.2%[46.1 µM]
O=C(NCCS(=O)(=O)N1CCN(C(=O)c2ccco2)CC1)c1ccccc1	x	-79.1*	x	0.0%	x	x
CCc1cc2c(=O)n(Cc3ccco3)c(SCc3c(C)noc3C)nc2s1	10µM*	74.7	u	-20.6%	-10.0%	u
CCOC(=O)Cc1csc(NC(=O)/C=C/c2cccc(Br)c2)n1	11.2µM*	-38.7	u	u	-0.8%	u
COc1cccc(O[C@H]2C=C[C@@H](c3ccccc3)O[C@H]2CO)c1	x	x	x	x	x	4.1%[14.2 µM]
Cc1ncoc1C(=O)N1CCOc2ccc(CN3CCC(Oc4cccnc4)CC3)cc2C1	x	x	x	-1.5%	x	x
COC(=O)c1ccc(NC(=O)CSc2ccc(-c3ccccn3)nn2)cc1	-2.5%	45.7	7.9%	1.1%	-2.9%	-4.4%
COC(=O)[C@]1(C#N)CC(=O)N([C@H](C)[C@H](O)c2ccccc2)[C@@H]1c1ccccc1	x	34.5	x	x	x	x
Cc1ccc(N=N/C(=C\O)C(=O)c2ccc(Cl)cc2)cc1	10µM*	-87.1*	u	u	-9.7%	u
CN(c1ccccc1)S(=O)(=O)c1cccc(C(=O)N2CCCCCC2)c1	u	-34.4	u	-6.8%	-0.3%	-24.7%[46.1 µM]
CCOc1ccc(OCc2cccc(C(=O)N3CCCCCC3)c2)cc1	-33.7%	-3.5	3.55µM*	-72.3%	0.0%	u
CCN(CC)S(=O)(=O)c1nnc(NC(=O)c2ccc(C(C)C)cc2)s1	x	-7.7	u	-24.9%	x	x
O=C(NCc1ccccn1)C12CC3CC(CC(C3)C1)C2	19.4%	1.6	8.7%	-0.7%	1.4%	u
Cc1sc(NC(=O)CN2CCOCC2)nc1-c1ccc2c(c1)CCN2S(=O)(=O)c1ccccc1	u	-95.8*	u	x	-1.4%	13µM*
Cc1cccc(-c2nc(C)c(CCNC(=O)C(=O)Nc3ccccc3C#N)s2)c1	x	7.0	-24.0%[46.1 µM]	-18.8%	x	x
COC(=O)c1cc(OC)c(OC)c(OC)c1NC(=O)c1cc(=O)n(C)c(=O)n1C	x	-23.3	-17.2%[46.1 µM]	-16.3%	x	21.6%[46.1 µM]
Nc1cc(C(=O)N2CCN(c3cccc(Cl)c3)CC2)ccc1N1CC2CC(C1)c1cccc(=O)n1C2 (centres undefined)	x	-25.0	x	-15.4%	x	x
CC(=O)Nc1ccc(Oc2nc(-c3ccccn3)nc3ccccc23)cc1	u	-102.2*	u	u	-1.8%	u
CCOC(=O)c1sc(NC(=O)c2ccc(OC)cc2)nc1C	u	-23.8	9.1%[46.1 µM]	41.5%	0.0%	10.3%[46.1 µM]
